Laboratory results as given in PubChem BioAssay (NCI).
This is part of a sample that, as a whole, favours compounds with a hit. Of some 83,000 tested, about 20% had one in any assay.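 The test compound was applied at a single concentration to cells in 96-well plates for 48 hours, and percent growth was recorded.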 Values without a mark were called inactive. Active and inactive are the calls of the source. How the source made its calls: active means growth percent below 10; inactive means the rest.

What was measured:
Assay in all cases: NCI-60 one-dose screen, 48 h (100 = growth as untreated, 0 = no growth, -100 = all killed)
Conditions in all cases: 10 µM unless noted
SK-MEL-2 melanoma = system: SK-MEL-2 melanoma
EKVX NSCLC = system: EKVX NSCLC
SN12C renal = system: SN12C renal
UO-31 renal = system: UO-31 renal
TK-10 renal = system: TK-10 renal
ACHN renal = system: ACHN renal
CAKI-1 renal = system: CAKI-1 renal
A498 renal = system: A498 renal
CCRF-CEM leukemia = system: CCRF-CEM leukemia
MOLT-4 leukemia = system: MOLT-4 leukemia
SR leukemia = system: SR leukemia
RPMI-8226 leukemia = system: RPMI-8226 leukemia
OVCAR-8 ovarian = system: OVCAR-8 ovarian
OVCAR-5 ovarian = system: OVCAR-5 ovarian
OVCAR-4 ovarian = system: OVCAR-4 ovarian
SK-OV-3 ovarian = system: SK-OV-3 ovarian
IGROV1 ovarian = system: IGROV1 ovarian
OVCAR-3 ovarian = system: OVCAR-3 ovarian
HS 578T breast = system: HS 578T breast
NCI/ADR-RES ovarian = system: NCI/ADR-RES ovarian

| SMILES | growth (SK-MEL-2 melanoma) | growth (EKVX NSCLC) | growth (SN12C renal) | growth (UO-31 renal) | growth (TK-10 renal) | growth (ACHN renal) | growth (CAKI-1 renal) | growth (A498 renal) | growth (CCRF-CEM leukemia) | growth (MOLT-4 leukemia) | growth (SR leukemia) | growth (RPMI-8226 leukemia) | growth (OVCAR-8 ovarian) | growth (OVCAR-5 ovarian) | growth (OVCAR-4 ovarian) | growth (SK-OV-3 ovarian) | growth (IGROV1 ovarian) | growth (OVCAR-3 ovarian) | growth (HS 578T breast) | growth (NCI/ADR-RES ovarian) |
| --- | --- | --- | --- | --- | --- | --- | --- | --- | --- | --- | --- | --- | --- | --- | --- | --- | --- | --- | --- | --- |
| Fc1ccc2c(-c3cncn3CCc3ccccc3)c[nH]c2c1 | 94.1% | 79.4% | 77% | 68.1% | 135% | 96.7% | 75.2% | 64.1% | 79.4% | 91.2% | 96.3% | 72.7% | 97.7% | 92.9% | 60.7% | 97.6% | 77.4% | 85.7% | 67.3% | 95.1% |
| Cc1ccc(-c2csc(NC(=O)CSc3nc(-c4ccccc4)cc(=O)[nH]3)n2)cc1 | 89.4% | 90.9% | 94.9% | 76% | 108% | 91.7% | 90.7% | 97.8% | 88.8% | 74.2% | 101% | 78.3% | 94.2% | 95.8% | 105% | 92.4% | 77.2% | 101% | 90.6% | 93.4% |
| COc1ccc(CCn2cncc2-c2c[nH]c3ccccc23)cc1 | 88.6% | 71.4% | 80.8% | 50.7% | 141% | 87% | 68.7% | 69.5% | 101% | 93.1% | 93.3% | 73.4% | 93.5% | 90.2% | 79.4% | 87.7% | 56.4% | 88.4% | 78.2% | 87.6% |
| COc1cc(C2=NN(C(C)=O)C(c3cc(OC)c(OC)c(OC)c3)C2)ccc1O (stereo not given) | 37.9% | 34.8% | 34.2% | 31.8% | 47.5% | 30.5% | 46.4% | -14.4% (active) | -16.5% (active) | 0.196% (active) | 15.6% | -27.5% (active) | 24.7% | 34% | 35.3% | 30.3% | 2.82% (active) | -51.9% (active) | -1.42% (active) | -55.4% (active) |
| Nc1c(S(=O)(=O)O)cc2c3c(cccc13)C(=O)OC2=O | 51% | 91.5% | 98.9% | 86.7% | 127% | 95.2% | 79.9% | 106% | 102% | 88.9% | 114% | 106% | 97.6% | 118% | 94% | 110% | 63.7% | 95% | 99.2% | 93.8% |
| CNCCOc1nc2c3cnccc3cc(-c3cc(OC)c(OC)c(OC)c3)c2c2ccncc12 | -77.5% (active) | -45.9% (active) | -36.9% (active) | -42.7% (active) | -34.2% (active) | -73.8% (active) | -31% (active) | -87.2% (active) | -13.1% (active) | -15.1% (active) | -18.2% (active) | -32% (active) | -37.3% (active) | -9.07% (active) | -2.03% (active) | -33.9% (active) | -16.3% (active) | 1.62% (active) | -25.7% (active) | -27.9% (active) |
| CN1[C@@H]2CC[C@H]1/C(=C\c1ccccc1)C(=O)/C2=C/c1ccccc1 | 60.7% | 69.4% | 36.8% | 55.4% | 74.9% | 42% | 41.3% | 71.7% | 16.1% | 14.9% | 19.2% | 27% | -9.6% (active) | 98.4% | 48.4% | 79.1% | 41.7% | 14.4% | 33.7% | 10.7% |
